The text below walks through data of ChEMBL document CHEMBL4649985, “Generation of a Selective Small Molecule Inhibitor of the CBP/p300 Bromodomain for Leukemia Therapy” (Cancer Res, 2015).

As usually defined, the ΔTm is the shift of the melting midpoint relative to a reference.

Experiment [1] has as its target Bromodomain-containing protein 4 (Homo sapiens) (UniProt O60885). The note with it: Compound concentration 10.0 uM, Protein concentration 2.0 uM.
For experiment [2], the target named is T1, Transcription intermediary factor 1-alpha (Homo sapiens) (UniProt O15164).
T1 sequence (whole entry): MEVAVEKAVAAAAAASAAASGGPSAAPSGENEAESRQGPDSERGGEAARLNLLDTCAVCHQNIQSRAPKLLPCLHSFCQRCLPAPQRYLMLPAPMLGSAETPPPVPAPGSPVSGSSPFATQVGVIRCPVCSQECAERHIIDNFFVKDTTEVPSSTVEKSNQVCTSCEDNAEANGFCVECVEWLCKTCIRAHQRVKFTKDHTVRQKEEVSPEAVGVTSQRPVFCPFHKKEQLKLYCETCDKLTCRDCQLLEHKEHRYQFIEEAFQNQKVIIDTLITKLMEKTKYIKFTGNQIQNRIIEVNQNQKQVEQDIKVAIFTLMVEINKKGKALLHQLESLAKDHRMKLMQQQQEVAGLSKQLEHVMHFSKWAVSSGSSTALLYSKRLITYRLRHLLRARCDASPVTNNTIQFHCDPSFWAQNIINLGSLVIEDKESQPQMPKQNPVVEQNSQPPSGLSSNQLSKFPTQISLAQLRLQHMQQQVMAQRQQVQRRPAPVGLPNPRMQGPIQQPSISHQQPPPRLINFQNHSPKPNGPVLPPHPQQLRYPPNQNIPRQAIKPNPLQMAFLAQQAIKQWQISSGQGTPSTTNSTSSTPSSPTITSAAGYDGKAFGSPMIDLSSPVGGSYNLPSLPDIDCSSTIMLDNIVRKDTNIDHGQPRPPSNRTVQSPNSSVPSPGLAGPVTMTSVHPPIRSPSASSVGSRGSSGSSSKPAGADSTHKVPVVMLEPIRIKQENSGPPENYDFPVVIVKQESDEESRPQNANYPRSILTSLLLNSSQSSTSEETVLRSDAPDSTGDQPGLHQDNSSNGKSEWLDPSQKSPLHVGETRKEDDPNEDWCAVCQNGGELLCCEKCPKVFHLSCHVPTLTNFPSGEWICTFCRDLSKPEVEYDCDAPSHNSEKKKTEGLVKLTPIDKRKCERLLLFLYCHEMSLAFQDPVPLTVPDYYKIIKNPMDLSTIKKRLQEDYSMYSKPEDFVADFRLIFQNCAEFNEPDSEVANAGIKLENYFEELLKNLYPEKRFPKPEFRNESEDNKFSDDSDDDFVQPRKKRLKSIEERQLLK
The conditions noted are these: Compound concentration 10.0 uM, Protein concentration 2.0 uM.

Values joined by “and” are separate entries in the source; they are usually repeats but may differ in a detail not shown here. Identical values can stand only once.

As to `CCC(=O)N1CCOc2c(cc(-c3ccc(OC)c(OC)c3)cc2OC[C@H]2CCCN(C)C2)C1`, the thermal shift (ΔTm) in experiment [1] was 2.08 °C and 2.81 °C; in experiment [2], 1.25 °C.
